Eight compounds from PubChem BioAssay (NCATS) can be followed below.

Assay [1] is described as follows: qHTS profiling of the MIPE4 collection as inhibitors of Plasmodium falciparum (DD2) proliferation (Rep 2) (AID 743346; call rule not given here). The note with it: P. falciparum Dd2 in erythrocytes, SYBR Green DNA, 72 h; at 28.5 µM unless noted. A digest of the protocol:
(§1)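 Erythrocytes infected with P. falciparum (0.3% parasitemia, 2.5% hematocrit) incubated with compounds 72 h at 37 C, 5% CO2. Lysis with saponin/Triton buffer containing SYBR Green I, overnight at room temperature in the dark; DNA fluorescence (485/535 nm) normalised to 0.29 uM artemisinin and DMSO.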
In general terms: Quantitative high-throughput screening tests each substance at several concentrations.

Assay [2] in a line: qHTS profiling of the MIPE4 collection as inhibitors of Plasmodium falciparum (HB3) proliferation (AID 743347; call rule not given here;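 also: plate controls were DMSO vehicle wells for no effect and artemisinin wells for full effect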). The note with it: P. falciparum HB3 in erythrocytes, SYBR Green DNA, 72 h; at 28.5 µM unless noted. Summed up:
as §1

Assay [3] can be described thus: High-throughput drug toxicity screening in the BPDCN cell line Gen2.2 (AID 1224824; call rule not given here;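 also: cells exposed to compounds for 48 h before reading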). The note with it: Gen2.2 BPDCN cells; at 45.8 µM (top of the series) unless noted. Summed up: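 Readout is ATP luminescence from Gen2.2 cells after two days of drug exposure in serum-containing medium at 37 °C. Values express percent activity, with vehicle defining full signal and 9.2 uM bortezomib defining zero.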

Assay [4] can be described thus: High-throughput drug toxicity screening in the BPDCN cell line Cal-1 (AID 1224825; call rule not given here). The conditions noted are these: Cal-1 BPDCN cell viability, qHTS; at 45.8 µM (top of the series) unless noted. A digest of the protocol:
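Cal-1 cells, 500 per well in phenol-red-free RPMI with 10% FBS, exposed to compounds for 48 hours at 37C, 5% CO2. Viability read by CellTiter-Glo luminescence; percent activity normalized to DMSO (100%) and 9.2 uM bortezomib final (0%).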

A short description of assay [5]: qHTS assay for measurement of the activity of small molecule inhibitors on Zika virus induced Caspase-3 activity in human iPSC derived neural progenitor cells (hNPCs) (AID 1224857). Also: nearly all actives have a fitted effect of over 65% in size. Also: potency is read from the fitted curve at half-maximal effect. Summed up: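 Human iPSC-derived neural progenitor cells pretreated 1 hr with compounds, then infected with Zika virus (2 FFU/cell) for 6 hours at 37 C. Caspase-3/7 measured by Caspase-Glo luminescence; % inhibition calculated from induction scaled to uninfected (0%) and infected (100%) wells.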

A short description of assay [6]: qHTS assay for measurement of the activity of small molecule inhibitors on Zika virus induced Caspase-3 activity in human astrocytoma cells (AID 1224859).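 Also: plate controls were ZIKV-infected untreated cells for no effect and uninfected cells for full effect.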 A digest of the protocol: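 SNB-19 astrocytoma cells, 250/well, pretreated 1 h with compounds, then Zika virus at 2 FFU/cell for 6 h at 37 C; Caspase-Glo 3/7 luminescence after 30 min; percent inhibition normalised to uninfected and infected controls.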

Assay [7] in a line: qHTS Screen of the MIPE 4.0 Collection Against Ewings Sarcoma (RDES) (AID 1259252). Also: nearly all actives have a fitted effect of over 35% in size. Also: potency is read from the fitted curve at half-maximal effect. Summed up: (§2)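 Viability screen: 48 h incubation at 37C, 95% humidity, 5% CO2 with serially titrated compound, followed by CellTiter-Glo readout.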
Assay [8] is described as follows: qHTS Screen of the MIPE 4.0 Collection Against Ewings Sarcoma (TC71) (AID 1259253). Also: nearly all actives have a fitted effect of over 40% in size. Also: potency is read from the fitted curve at half-maximal effect. Summed up: as §2
Assay [9] can be described thus: qHTS Screen of the MIPE 4.0 Collection Against Ewings Sarcoma (EW8) (AID 1259255). Also: nearly all actives have a fitted effect of over 35% in size. Also: potency is read from the fitted curve at half-maximal effect.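 As to viability: 100% = DMSO-treated cells and 0% = medium-only wells without cells.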 Summed up:
as §2

The nature of assay [10]: qHTS Screen of the MIPE 4.0 Collection Against Ewings Sarcoma (TC32) (AID 1259256). Also: nearly all actives have a fitted effect of over 45% in size. Also: potency is read from the fitted curve at half-maximal effect. A digest of the protocol:
as §2

Inconclusive results are not listed. Activity calls are given as the source filed them. Unless noted, calls follow the shape of the dose curve; as a rule, active = well fitted inhibition curve with a large enough effect; inconclusive = small, poorly fitted or top-dose-only effect; inactive = no such curve, though single readings can be large or run the other way. Residues, ends and D or L forms follow the SMILES beside them. *: point of attachment. Cbz = O=C(OCc1ccccc1)*

On to `O=C(O)C[C@H](O)C[C@H](O)C=Cc1c(C2CC2)nc2ccccc2c1-c1ccc(F)cc1`, for which the parasite growth, % of control (lower = inhibition) in [1] came to 67%. Further, the growth, % of control in assay [2] was 86.6%. The cell viability, % of control (lower = more cytotoxic) in assay [3] is 4.71%. In assay [4], this compound had a viability (% of control) of 38.9%. The Potency result in assay [5] and in [6] was “inactive” throughout. The Potency in assay [7] was 2640 nM (active); in assay [8] it was 1870 nM (active); in assay [9], 3720 nM (active); in [10], 1050 nM (active).
In assay [1], `O=C1NC(=O)[C@@H](c2cn3c4c(cccc24)CCC3)[C@H]1c1c[nH]c2ccccc12` registered a parasite growth, % of control (lower = inhibition) of 86.1%. The compound also displayed a growth, % of control in assay [2] of 60.4%. Also, in assay [3], the cell viability, % of control (lower = more cytotoxic) turned out to be 4.68%. In assay [4], this compound displayed a viability (% of control) of 14.9%. In addition, the Potency entry in assay [5] and in assay [6] was “inactive” in each case. Besides, the Potency is 296 nM (active) in assay [7], 526 nM (active) in assay [8], 235 nM (active) in assay [9] and 166 nM (active) in [10].
For `Nc1nc2c(c(=O)[nH]1)N(C=O)[C@H](CNc1ccc(C(=O)N[C@@H](CCC(=O)O)C(=O)O)cc1)CN2`, in [1], the parasite growth, % of control (lower = inhibition) turned out to be 86.2%. In [2], this compound yielded a growth, % of control of 103%. In addition, the cell viability, % of control (lower = more cytotoxic) in [3] is 118%. The viability (% of control) in assay [4] came out at 92.1%. Also, the Potency entry in assay [5], in assay [6], in assay [7], in [8], in assay [9] and in assay [10] was “inactive” in each case.
In the case of `CC(C)C[C@@H](C=O)NC(=O)[C@H](CC(C)C)NC(=O)[C@H](CC(C)C)NC(=O)OCc1ccccc1` (Cbz-Leu-Leu-Leu-aldehyde), the parasite growth, % of control (lower = inhibition) in assay [1] is 8.46%. Also, the growth, % of control in assay [2] was found to be 6.33%. For the same compound, in assay [3], the cell viability, % of control (lower = more cytotoxic) was found to be 5.4%. The same compound yielded a viability (% of control) in [4] of 4.19%. Besides, the Potency entry in assay [5] and in assay [6] was “inactive” each time. Also, the Potency is 469 nM (active) in assay [7], 590 nM (active) in [8], 332 nM (active) in [9] and 372 nM (active) in assay [10].
As for `C=C1C(=O)O[C@H]2[C@@H]1CCC(C)=CCC[C@@]1(C)O[C@@H]21`, the parasite growth, % of control (lower = inhibition) in assay [1] was 37.7%. In assay [2], this compound registered a growth, % of control of 31.2%. Further, in assay [3], the cell viability, % of control (lower = more cytotoxic) came out at 2.53%. The compound also had a viability (% of control) in assay [4] of 2.31%. Moreover, the Potency result in assay [5] and in assay [6] was “inactive” throughout. For the same compound, the Potency in assay [7] is 20900 nM (active); in [8] it was 10500 nM (active); in assay [9], 9350 nM (active); in [10], 9350 nM (active).
In assay [1], `O=C(O)[C@H](CC(=O)N1C[C@@H]2CCCC[C@H]2C1)Cc1ccccc1` displayed a parasite growth, % of control (lower = inhibition) of 69.7%. For the same compound, the growth, % of control in assay [2] stood at 57.9%. Also, the cell viability, % of control (lower = more cytotoxic) in [3] was found to be 133%. Moreover, the viability (% of control) in assay [4] stood at 89.5%. For the same compound, the Potency in [5] was 23500 nM (active). Further, the Potency entry in assay [6], in assay [7], in assay [8], in assay [9] and in assay [10] was “inactive” throughout.
Regarding `CCc1nc(-c2cccc(C)c2)c(-c2ccnc(NC(=O)c3ccccc3)c2)s1`, the parasite growth, % of control (lower = inhibition) in assay [1] worked out at 49.3%. Besides, in assay [2], the growth, % of control is 29.7%. In [3], the cell viability, % of control (lower = more cytotoxic) is 229%. The compound further yielded a viability (% of control) in assay [4] of 25.7%. Moreover, the Potency result in assay [5] and in assay [6] was “inactive” in each case. For the same compound, the Potency in [7] was 14800 nM (active); in [8], 18700 nM (active); in [9], 20900 nM (active); in assay [10] it was 20900 nM (active).
For the compound `C[C@@H](Oc1ccc2[nH]nc(C=Cc3cnn(CCO)c3)c2c1)c1c(Cl)cncc1Cl`, the parasite growth, % of control (lower = inhibition) in [1] worked out at 16.4%. Further, the growth, % of control in assay [2] amounted to 5.78%. Moreover, the cell viability, % of control (lower = more cytotoxic) in assay [3] amounted to 8.4%. The viability (% of control) in [4] was found to be 6.51%. Further, the Potency entry in [5] and in [6] was “inactive” in each case. In addition, the Potency in [7] is 3320 nM (active); in assay [8], 662 nM (active); in assay [9] it was 418 nM (active); in assay [10], 264 nM (active).
